# Where a name gives a salt, the structure may show the parent alone.
# Tested on: HeLa
# Assay: nuclear count per well, robust Z-score vs DMSO; higher = more cells (less toxicity)
# Details: 10 µM; 6 h
# 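For MALAT1 nuclear FISH intensity, robust Z-score vs DMSO in this document: High-content confocal imaging of branched-DNA amplified FISH in 384-well plates, Hoechst-defined nuclei, score is well value minus plate DMSO median over DMSO robust SD, four wells per compound.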
# 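For nuclear count per well, robust Z-score vs DMSO in this document: Hoechst-stained nuclei counted by automated confocal imaging of four fields per well in 384-well plates, with the robust Z-score based on the per-plate DMSO median and robust SD.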
row,Structure (SMILES),nuclear count per well
1,CC(C)[C@H]1CC[C@H](C(=O)N[C@H](Cc2ccccc2)C(=O)O)CC1 [Nateglinide],-0.477
2,CCCc1nc2c(C)cc(-c3nc4ccccc4n3C)cc2n1Cc1ccc(-c2ccccc2C(=O)O)cc1 [Telmisartan],0.344
3,CC1=C(C(=O)OC2CCCCC2)C(c2ccc([N+](=O)[O-])cc2)C2=C(CC(C)(C)CC2=O)N1 (stereo not drawn),-0.24
4,C[N+](C)(C)C[C@H](O)CC(=O)[O-] [Levocarnitine],0.541
5,CC(C)COCC(CN(Cc1ccccc1)c1ccccc1)N1CCCC1 (stereo not drawn) [Bepridil hydrochloride],-0.162
6,Fc1ccc(C(c2ccc(F)cc2)N2CCN(C/C=C/c3ccccc3)CC2)cc1,-1.4
7,CCc1c2c(nc3ccc(OC(=O)N4CCC(N5CCCCC5)CC4)cc13)-c1cc3c(c(=O)n1C2)COC(=O)[C@]3(O)CC,-1.03
8,CNC(C)C1CCC(N)C(OC2C(N)CC(N)C(OC3OCC(C)(O)C(NC)C3O)C2O)O1 (stereo not drawn) [Gentamycin Sulfate],-0.303
9,Cc1ccc(C(=O)COC(=O)c2cccc(NC(=O)c3ccc([N+](=O)[O-])cc3[N+](=O)[O-])c2)cc1,-0.226

# Tested on: HeLa
# Assay: MALAT1 nuclear FISH intensity, robust Z-score vs DMSO; higher = more nuclear MALAT1 lncRNA, active = -3 or less
# Details: 10 µM; 6 h
row,Structure (SMILES),MALAT1 nuclear FISH intensity
1,O=C1CN(/N=C/c2ccc(-c3ccc([N+](=O)[O-])cc3)o2)C(=O)N1 [Dantrolene sodium salt],-0.32 (inactive)
2,CN1CCCCC1CCN1c2ccccc2Sc2ccc([S+](C)[O-])cc21 (stereo not drawn) [Mesoridazine benzenesulfonate],-1.12 (inactive)
3,O=C(NCCCNc1nc(Nc2cccc(CN3CCOCC3)c2)ncc1C1CC1)C1CCC1,-1.71 (inactive)
4,NCC[C@H](O)C(=O)N[C@@H]1C[C@H](N)[C@@H](O[C@H]2O[C@H](CN)[C@@H](O)[C@H](O)[C@H]2O)[C@H](O)[C@H]1O[C@H]1O[C@H](CO)[C@@H](O)[C@H](N)[C@H]1O [Amikacin Disulfate],-0.653 (inactive)
5,O=C(O)c1cc(-c2ccccc2)nc2ccccc12 [Cincophen],-1.39 (inactive)
6,CCOC(=O)[C@H](CCc1ccccc1)N[C@H]1CCc2ccccc2N(CC(=O)O)C1=O,-1.39 (inactive)
7,CC(C)(Oc1ccc(CCNC(=O)c2ccc(Cl)cc2)cc1)C(=O)O [bezafibrate],0.066 (inactive)
8,CC(C)n1nc(-c2cc3cc(O)ccc3[nH]2)c2c(N)ncnc21 [PP242 hydrate],0.0212 (inactive)
9,Cc1nc2n(c(=O)c1CCN1CCC(c3noc4cc(F)ccc34)CC1)CCCC2O (stereo not drawn) [Paliperidone],0.851 (inactive)
10,C[C@H]1O[C@@H](O[C@H]2[C@@H](O)C[C@H](O[C@H]3[C@@H](O)C[C@H](O[C@H]4CC[C@@]5(C)[C@H](CC[C@@H]6[C@@H]5C[C@@H](O)[C@]5(C)[C@@H](C7=CC(=O)OC7)CC[C@]65O)C4)O[C@@H]3C)O[C@@H]2C)C[C@H](O)[C@@H]1O [Digoxin],3.27 (inactive)
11,Nc1nc(F)nc2c1ncn2[C@@H]1O[C@H](COP(=O)(O)O)[C@@H](O)[C@@H]1O [Fludarabine Phosphate],-0.596 (inactive)
12,CC(C)(S)[C@@H](N)C(=O)O [Penicillamine (D-Penicillamine)],0.684 (inactive)
13,S=c1[nH]cnc2nc[nH]c12 [Mercaptopurine hydrate],-1.26 (inactive)
14,CC(C)OC(=O)CCC/C=C\C[C@@H]1[C@@H](/C=C/[C@@H](O)COc2cccc(C(F)(F)F)c2)[C@H](O)C[C@@H]1O [Travoprost],2.32 (inactive)
15,O=C(c1ccc(OCCN2CCCCC2)cc1)c1c(-c2ccc(O)cc2)sc2cc(O)ccc12 [Raloxifene hydrochloride],-0.738 (inactive)
16,C=C1O[C@@](CO)(n2cnc3c(N)ncnc32)[C@H](O)[C@@H]1O [Decoyinine],0.453 (inactive)
17,"CCCCC[C@H](O)/C=C/[C@@H]1[C@@H](C/C=C\CCCC(=O)O)[C@@H](O)C[C@@H]1O [9a,11b-Prostaglandin F2]",-1.18 (inactive)
18,C=C[C@@]1(C)CC(=O)[C@]2(O)[C@@]3(C)[C@@H](O)CCC(C)(C)[C@@H]3[C@H](O)[C@H](OC(C)=O)[C@@]2(C)O1 [Forskolin],-1.06 (inactive)
19,CCCCC[C@H](O)/C=C/[C@@H]1[C@@H](CC(=O)CCCCC(=O)O)[C@@H](O)C[C@H]1O [6-Keto-prostaglandin F1a],0.823 (inactive)
20,CC(C)OC(=O)CCC/C=C\C[C@@H]1[C@@H](CC[C@@H](O)CCc2ccccc2)[C@H](O)C[C@@H]1O [Latanoprost],-0.241 (inactive)

row,Structure (SMILES),MALAT1 nuclear FISH intensity
1,CO[C@H]1/C=C/O[C@@]2(C)Oc3c(C)c(O)c4c(c3C2=O)C2=NC3(CCN(CC(C)C)CC3)NC2=C(NC(=O)/C(C)=C\C=C\[C@H](C)[C@H](O)[C@@H](C)[C@@H](O)[C@@H](C)[C@H](OC(C)=O)[C@@H]1C)C4=O [Rifabutin],-0.00159 (inactive)
2,Oc1cccc(-c2nc(N3CCOCC3)c3oc4ncccc4c3n2)c1,-1.86 (inactive)
3,CN(N=O)C(=O)N[C@@H](C=O)[C@@H](O)[C@H](O)[C@H](O)CO [Streptozocin],-0.691 (inactive)
4,CC[C@@H]1C(=O)OC[C@@H]1Cc1cncn1C,-0.179 (inactive)
5,CCCOc1ccccc1-c1nc2[nH]nnc2c(=O)[nH]1 [Zaprinast],0.586 (inactive)
6,Nc1ccc(S(=O)(=O)c2ccc(N)cc2)cc1 [Dapsone],-0.937 (inactive)
7,CCCCCCCCCCCCCCCC(=O)N[C@H](CN1CCOCC1)[C@H](O)c1ccccc1 (racemic),-0.367 (inactive)
8,O=C1CCc2cc(OCCCCc3nnnn3C3CCCCC3)ccc2N1 [Cilostazol],-0.676 (inactive)
9,COc1ccc(-c2ccc3cc(C(=O)O)ccc3c2)cc1C12CC3CC(CC(C3)C1)C2 [Adapalene],-0.946 (inactive)
10,Cc1cn([C@H]2C=C[C@@H](CO)O2)c(=O)[nH]c1=O [Stavudine],-0.129 (inactive)
11,CC(C)[C@H]1CC[C@H](C(=O)N[C@H](Cc2ccccc2)C(=O)O)CC1 [Nateglinide],0.843 (inactive)
12,CCCc1nc2c(C)cc(-c3nc4ccccc4n3C)cc2n1Cc1ccc(-c2ccccc2C(=O)O)cc1 [Telmisartan],-0.0853 (inactive)
13,CC1=C(C(=O)OC2CCCCC2)C(c2ccc([N+](=O)[O-])cc2)C2=C(CC(C)(C)CC2=O)N1 (stereo not drawn),-0.272 (inactive)
14,C[N+](C)(C)C[C@H](O)CC(=O)[O-] [Levocarnitine],-0.287 (inactive)
15,CC(C)COCC(CN(Cc1ccccc1)c1ccccc1)N1CCCC1 (stereo not drawn) [Bepridil hydrochloride],-1.05 (inactive)
16,Fc1ccc(C(c2ccc(F)cc2)N2CCN(C/C=C/c3ccccc3)CC2)cc1,1.27 (inactive)
17,CCc1c2c(nc3ccc(OC(=O)N4CCC(N5CCCCC5)CC4)cc13)-c1cc3c(c(=O)n1C2)COC(=O)[C@]3(O)CC,0.0202 (inactive)
18,CNC(C)C1CCC(N)C(OC2C(N)CC(N)C(OC3OCC(C)(O)C(NC)C3O)C2O)O1 (stereo not drawn) [Gentamycin Sulfate],0.205 (inactive)
19,Cc1ccc(C(=O)COC(=O)c2cccc(NC(=O)c3ccc([N+](=O)[O-])cc3[N+](=O)[O-])c2)cc1,-0.607 (inactive)

# From the supplement of paper PMC9844399
